Test results taken from PubChem BioAssay (NCI).
Compounds without any hit were thinned out: in the full panel of roughly 83,000, 20% have a hit.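 Growth was measured after 48 h exposure to one concentration of compound in 96-well plates. Values under 10 count as active.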 Unmarked numbers belong to inactive results. Calls of active or inactive are those of the source.

Tested on: HCT-15 colon
Assay: NCI-60 one-dose screen, 48 h (100 = growth as untreated, 0 = no growth, -100 = all killed)
Conditions: 10 µM
Description: Growth inhibition of the HCT-15 human tumor cell line is measured as a screen for anti-cancer activity. Cells are grown in 96 well plates and exposed to the test compound for 48 hours. Compounds are tested at a single concentration, which is 10^-5 M for most compounds. The reported endpoint is percent growth (GI% or GIPRCNT), where numbers from 0 - 100% represent growth inhibition, and numbers from -100% - 0 represent cell death. For example, a value of 40 represents 60% growth inhibition. A value of 0 means no net growth occurred over the course of the experiment. A value of -40 indicates 40% of cells at the beginning of the experiment died by the end of the experiment. A value of -100 means all cells are dead at the end of the experiment.
NCI-60 Human Tumor Cell Lines Screen was performed using the standard one-dose NCI protocol, which is described in more detail at https://dtp.cancer.gov/discovery_development/nci-60/default.htm.
Compounds with GIPRCNT values below 10 were considered active. Activity score was based on GIPRCNT using the following formula: […]
Score is 0 for GIPRCNT values of 100 or above, 50 for GIPRCNT values of 0, and 100 for GIPRCNT values of -100.

SMILES | growth
COc1cccc(NC(=O)c2sc3nc4c(cc3c2N)C(O)CCC4)c1 (stereo not given) | 19.4%
COc1ccc(-c2nc(-c3nc4ccc(OC)cc4[nH]3)cc3c2[nH]c2ccccc23)cc1 | 28.7%
O=C1/C(=C\c2ccc(F)cc2)CN(C(=O)c2ccc([N+](=O)[O-])cc2)C/C1=C\c1ccc(F)cc1 | 7.31% (active)
CS(=O)(=O)Nc1ccc(Nc2c3ccccc3nc3cc([N+](=O)[O-])ccc23)cc1 | 6.81% (active)
Clc1ccc(/C=C2\CCCC3=C2N=C2SC=NN2C3c2ccc(Cl)cc2)cc1 (stereo not given) | 87.3%
CN(C)CC(O)c1ccc2cc(Br)c3ccccc3c2c1 (stereo not given) | 53.7%
COc1ccc(OC)c(NC(=O)c2sc3nc4c(cc3c2N)C(=O)CCC4)c1 | 80.6%
O=C(Nc1cccc(-n2cc(-c3ccncc3)c(-c3ccc(O)c(Cl)c3)n2)c1)Nc1cccc(C(F)(F)F)c1 | 14.9%
Cc1ccc(NC(=O)Nc2c(Cl)cccc2Cl)cn1 | 100%
c1ccc([I+]c2ccccc2)cc1 | 89.4%
Cn1c(C(N)=O)cc2c1-c1nc(Nc3ccccc3)ncc1CCC2 | 34.6%
CC(C)(C)NC/C(=C\c1ccccc1)C(=O)c1ccccc1 | -52.1% (active)
COc1cccc(C(=O)Nc2ccc(CN3CCc4nc5cc(OC)c(OC)cc5cc43)cc2)c1 | 47.7%
COc1ccc(/C=C/C(=O)Nc2ccc(-c3nc4ccc(F)cc4s3)cc2)cc1 | 105%
COc1cc(-c2nn3c(/C=C4/C(=O)Nc5ccccc54)c(-c4ccc(C)cc4)nc3s2)cc(OC)c1OC | 58.9%
O=C(N/N=C/c1ccccc1)C(Oc1ccccc1)c1ccccc1 (stereo not given) | 91.9%
COC(=O)c1ccc(=O)oc1 | 97.8%
COc1cc(/C=C/C(=O)c2ccc(Cl)cc2)ccc1OS(=O)(=O)c1ccc(C)cc1 | 66%
COc1cc(/C=N/NC(=O)c2ccccc2Nc2ccnc(C(F)(F)F)c2)ccc1O | 106%
COc1cc(-c2nnc(-c3c(-c4ccc(F)cc4)nc4ccccn34)o2)cc(OC)c1OC | 90.6%

SMILES | growth
CCCCCCN1C(=O)C2=C(c3ccc(Cl)cc3)Nc3c(c(C)nn3-c3ccccc3)C2c2ccccc21 (stereo not given) | 93.4%
CC/C(=C(/c1ccc(OCCN(C)C)cc1)c1ccc(OC(=O)CCCCC(=O)c2c(C)[nH]c(/C=C3\N=C(c4ccc[nH]4)C=C3OC)c2C)cc1)c1ccccc1 | 27.1%
O=[P@@]1(c2ccccc2)O[C@H](COCc2ccccc2)[C@@H](OCc2ccccc2)[C@H](OCc2ccccc2)[C@H]1O | 94.2%
CN(C)c1ccc(Cc2ccc(N(C)C)cc2Cl)c(Cl)c1 | 101%
CCN(CC)CCOc1nc2ccccc2c2c1-c1ccc(OC)cc1C2=O | 2.9% (active)
Nc1nc(Nc2ccccc2)n[nH]1 | 93.8%
COc1ccc(-c2nc3sc(-c4ccccc4)c(-c4ccccc4)n3c2/C=C/C(=O)c2ccccn2)cc1 | 60.6%
Clc1ccc(Sc2nc(NC3CC3)nc(Sc3ccc(Cl)cc3)n2)cc1 | 71.3%
Cc1c(Cl)cccc1NC(=O)c1sc2nc3c(cc2c1N)C(=O)CCC3 | 21%
O=C(Nc1cccc(-n2cc(-c3ccncc3)c(-c3ccc(O)c(Cl)c3)n2)c1)c1ccc(Cl)c(Cl)c1 | 24%
CCCCOc1ccc(NC(=O)Nc2nnc(C)s2)cc1 | 99.5%
O=C(/C=C/c1cc2ccccc2[nH]c1=O)c1ccc2c(c1)OCO2 | 97.6%
Oc1[nH]c2cc(Cl)ccc2c1/C=c1/ccc2c(c1)N=C(c1cc(F)cc(F)c1)N=2 | 37.3%
CC/C(=N\N=C(/CC)c1ccc(Br)cc1)c1ccc(Br)cc1 | 85.4%
COc1cc(NC(=O)c2sc3nc4c(cc3c2N)C(O)CCC4)cc(OC)c1 (stereo not given) | 60.1%
O=[N+]([O-])c1ccc(N/N=C/c2cccc3ccccc23)nc1 | 91.1%
CCOC(=O)C(CSC(c1ccccc1)(c1ccccc1)c1ccccc1)NC(=O)C(CSC(c1ccccc1)(c1ccccc1)c1ccccc1)NC(c1ccccc1)(c1ccccc1)c1ccccc1 (stereo not given) | 100%
O=[N+]([O-])c1cccc(-c2ncc(-c3ccc(Cl)cc3Cl)[nH]2)c1 | -89.7% (active)
Cc1cs/c(=N\NC(=O)c2cc(-c3cc4ccccc4o3)nn2-c2ccccc2)n1-c1ccccc1 | 96.6%
O=C1OCC2=C1C(c1ccc(Cl)c(Cl)c1)c1cc3c(cc1N2CCO)OCCO3 (stereo not given) | 18.3%
